Reference: PubChem BioAssay AID1159580 (chemical genetic matrix, 2015)
Several values for one entry are separate records, joined by “and”; a condition that tells them apart may be missing. Equal entries are not always repeated. Among all 5,500 compounds or so, about 2,000 (36%) were called active. About 18% were inconclusive and are not listed. No stated cut-off is given here; in the data, active means normalized growth mostly below about 0.91 (no sharp cut-off); inconclusive means no clear call, values can overlap the other calls; inactive means mostly above about 0.92. The list shows a part of the results.

Assay: chemical genetic growth profiling, strain panel (AID 1159580);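 further: tested at 20 µM; growth read once vehicle control cultures reached saturation at 30 °C; 1 = growth at the plate median or of vehicle wells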
Conditions: S. cerevisiae deletion strains, growth OD

Measured: normalized growth

Cc1cc(C(C)(C)C)c(O)c(C(C)(C)C)c1
inactive: locus YAL013W, strain DEP1, stronger effect = lower value 0.985 | locus YAL021C, strain ccr4, stronger effect = lower value 1.04 | locus YAL026C, strain drs2, stronger effect = lower value 0.956 | locus YAL030W, strain snc1, stronger effect = lower value 0.99 | locus YBL061C, strain skt5, stronger effect = lower value 0.943 | locus YBR009C, strain hhf1, stronger effect = lower value 0.91 | locus YBR021W, strain FUR4, stronger effect = lower value 0.997 | locus YBR023C, strain chs3, stronger effect = lower value 0.984 | locus YBR171W, strain sec66, stronger effect = lower value 0.979 | locus YBR229C, strain ROT2, stronger effect = lower value 0.964 | locus YBR231C, strain swc5, stronger effect = lower value 0.921 | locus YBR279W, strain paf1, stronger effect = lower value 0.996 | locus YCL011C, strain gbp2, stronger effect = lower value 0.917 | locus YCL016C, strain dcc1, stronger effect = lower value 0.983 | locus YCL029C, strain bik1, stronger effect = lower value 0.983 | locus YCL061C, strain MRC1, stronger effect = lower value 0.991 | locus YCL069W, strain vba3, stronger effect = lower value 0.99 | locus YCR088W, strain abp1, stronger effect = lower value 0.976 | locus YDL005C, strain med2, stronger effect = lower value 0.975 | locus YDL035C, strain GPR1, stronger effect = lower value 0.947 | locus YDL040C, strain nat1, stronger effect = lower value 0.978 | locus YDL074C, strain BRE1, stronger effect = lower value 0.816 | locus YDL101C, strain DUN1, stronger effect = lower value 0.96 | locus YDL134C, strain PPH21, stronger effect = lower value 0.972 | locus YDL185W, strain tfp1, stronger effect = lower value 0.962 | locus YDL192W, strain arf1, stronger effect = lower value 0.969 | locus YDR001C, strain nth1, stronger effect = lower value 0.978 | locus YDR069C, strain doa4, stronger effect = lower value 0.963 | locus YDR101C, strain arx1, stronger effect = lower value 0.977 | locus YDR137W, strain rgp1, stronger effect = lower value 0.965 | locus YDR150W, strain NUM1, stronger effect = lower value 0.975 | locus YDR159W, strain sac3, stronger effect = lower value 0.959 | locus YDR162C, strain NBP2, stronger effect = lower value 0.859 | locus YDR297W, strain sur2, stronger effect = lower value 0.983 | locus YDR318W, strain mcm21, stronger effect = lower value 0.984 | locus YDR334W, strain swr1, stronger effect = lower value 0.966 | locus YDR335W, strain msn5, stronger effect = lower value 0.989 | locus YDR388W, stronger effect = lower value 0.994 | locus YDR392W, strain spt3, stronger effect = lower value 0.937 | locus YDR502C, strain sam2, stronger effect = lower value 0.952 | locus YEL003W, strain gim4, stronger effect = lower value 0.967 | locus YEL037C, strain rad23, stronger effect = lower value 0.976 | locus YEL061C, strain CIN8 (second series), stronger effect = lower value 0.976 | locus YEL061C, strain CIN8, stronger effect = lower value 0.983 | locus YER015W, strain faa2, stronger effect = lower value 0.937 | locus YER016W, strain bim1, stronger effect = lower value 0.984 | locus YER110C, stronger effect = lower value 1 | locus YER111C, strain swi4, stronger effect = lower value 0.982 | locus YER155C, strain BEM2 (second series), stronger effect = lower value 0.949 | locus YER155C, strain BEM2, stronger effect = lower value 0.986 | locus YER167W, strain BCK2, stronger effect = lower value 0.963 | locus YFR010W, strain ubp6, stronger effect = lower value 0.956 | locus YGL078C, strain dbp3, stronger effect = lower value 0.962 | locus YGL086W, strain mad1, stronger effect = lower value 1 | locus YGL167C, strain pmr1, stronger effect = lower value 0.991 | locus YGL173C, strain kem1, stronger effect = lower value 0.957 | locus YGL227W, strain vid30, stronger effect = lower value 0.989 | locus YGL240W, strain doc1, stronger effect = lower value 0.938 | locus YGL248W, strain PDE1, stronger effect = lower value 0.965 | locus YGL253W, strain hxk2, stronger effect = lower value 0.96 | locus YGR078C, strain PAC10, stronger effect = lower value 0.93 | locus YGR135W, strain pre9, stronger effect = lower value 0.928 | locus YGR229C, strain SMI1, stronger effect = lower value 0.86 | locus YGR252W, strain gcn5, stronger effect = lower value 1.03 | locus YHR013C, strain ard1, stronger effect = lower value 1.1 | locus YHR027C, strain rpn1, stronger effect = lower value 0.955 | locus YHR030C, strain SLT2, stronger effect = lower value 0.996 and 0.877 | locus YHR079C, strain IRE1 (second series), stronger effect = lower value 0.963 | locus YHR079C, strain IRE1, stronger effect = lower value 0.918 | locus YHR094C, strain hxt1, stronger effect = lower value 1 | locus YHR129C, strain ARP1, stronger effect = lower value 0.978 | locus YHR142W, strain chs7, stronger effect = lower value 0.961 | locus YHR200W, strain rpn10, stronger effect = lower value 1 | locus YIL066C, strain RNR3, stronger effect = lower value 0.934 | locus YIL073C, strain SPO22, stronger effect = lower value 0.929 | locus YIL125W, strain kgd1, stronger effect = lower value 0.967 | locus YIR030C, strain dcg1, stronger effect = lower value 0.998 | locus YJL092W, strain hpr5, stronger effect = lower value 0.984 | locus YJL095W, strain BCK1 (second series), stronger effect = lower value 0.979 | locus YJL095W, strain BCK1, stronger effect = lower value 0.903 and 0.934 | locus YJL115W, strain asf1, stronger effect = lower value 0.983 | locus YJL129C, strain trk1, stronger effect = lower value 0.953 | locus YJL134W, strain LCB3, stronger effect = lower value 1 | locus YJL154C, strain vps35, stronger effect = lower value 0.984 | locus YJL164C, strain tpk1, stronger effect = lower value 0.95 | locus YJL166W, strain qcr8, stronger effect = lower value 0.951 | locus YJL168C, strain set2, stronger effect = lower value 0.996 | locus YJL187C, strain SWE1 (second series), stronger effect = lower value 0.886 | locus YJR043C, strain POL32, stronger effect = lower value 0.97 | locus YJR066W, strain TOR1, stronger effect = lower value 0.942
active: locus YDR195W, strain ref2 0.845
